Anthrax LF prot: anthrax lethal factor protease inhibition; 0.12% of 360,000 active; inhibition, % at 10 µM; AID 588501; multiplex microsphere protease cleavage assay, LF
Bead autofluor: compound fluorescence in toxin protease inhibitor counterscreen; 3.1% of 360,000 active; fluorescence intensity (no concentration beside the values); compound autofluorescence counterscreen, microsphere flow cytometry; stronger effect = higher value; in the data active means fluorescence intensity above about 16000; inconclusive means no clear call, values can overlap the other calls
BoNT-A LC inh2: BoNT A light chain protease inhibition. inhibition, % at 10 µM. multiplex microsphere protease substrate cleavage, flow cytometry. 0.17% of 360,000 active
BoNT-F LC inh: blocks Botulinum neurotoxin F light chain protease; Multiplex microsphere protease cleavage assay, flow cytometry; inhibition, % at 10 µM; 0.22% of 360,000 active; in the data active means inhibition above about 35%, passing the limit was not always enough; inconclusive means no clear call, values can overlap the other calls
Of the large screens only hits and unclear results are named; the others gave an inactive call. The list is not random: actives were taken first. Their share in the collection is about 3.5%. Unless noted, no stated cut-off is given here; in the data, active means inhibition above about 30%; inconclusive means no clear call, values can overlap the other calls; inactive means below that.

C=COCCn1c(C)c(C(=O)OCC)c2cc(O)ccc21	Bead autofluor 21557, BoNT-A LC inh2 inconclusive
Cc1nn(CC(C)C)c(=S)[nH]c1=O	Bead autofluor 23998, BoNT-A LC inh2 inconclusive
COn1c(SCC(N)=O)nc2ccccc2c1=O	none
Cc1c(N=C2N=C(NC(=O)Nc3ccc(Cl)cc3)c3ccccc32)c(=O)n(-c2ccccc2)n1C	none
CN(CC(=O)Nc1c(Cl)cccc1Cl)C(=O)c1cccc(-n2cccc2)c1	Bead autofluor inconclusive
Cc1ccccc1CS(=O)(=O)CC(O)CN1CCCC1=O (stereo not drawn)	none
O=C(Nc1ccc2c(c1)OCO2)N1CCN(c2ncccn2)CC1	Bead autofluor 22918
CC(C)Cc1cc(C(=O)N2CCCC(CCC(=O)N(C)CCc3ccccn3)C2)no1 (stereo not drawn)	none
COCCOC(=O)c1c(C)n(C)c2ccc(OC(=O)N(C)C)cc12	Bead autofluor 22829
CCN(C(=O)COc1cc(=O)n(CC)c2ccccc12)c1cc(Cl)ccc1OC	none
COc1ccncc1-c1ccccc1C1=CC(=O)CC(C)(C)C1=O	none
O=c1[nH]c(CSc2nnc(-c3ccccc3)n2-c2ccccc2)nc2ccccc12	none
CC(C)On1c(SC(C)C)nc2ccccc2c1=O	Bead autofluor 22943
CC1COc2ccccc2N1S(=O)(=O)c1cc(Cl)ccc1Cl (stereo not drawn)	none
COCCCNC(=O)c1cc(OC)c(OC)c(OC)c1	none
O=C(CN(Cc1ccco1)C(=O)c1cc(=O)[nH]c2ccccc12)Nc1ccccc1C(F)(F)F	Bead autofluor 16502
CCc1ccc([C@H]2[C@@H]3C(=O)C[C@@H]4C(=O)N(C5CCCCC5)C(=O)[C@@H]4[C@@H]3CN2S(=O)(=O)c2ccc(C)cc2)cc1	none
COc1cc(-c2ccc3oc(-c4ccsc4)c(C#CC4(O)CCCCC4)c3c2)cc(OC)c1OC	none
CCOC(=O)CN1C(=O)C(C)(C)Oc2ccc(C(=O)Nc3ccccc3OC)cc21	Bead autofluor 20848
Cc1cc(SCC(=O)c2cccs2)nc2c(C)cccc12	Bead autofluor 16902
CC[C@@]1(C(=O)OC)N[C@H](CN(C)C(=O)COC)[C@@H]2C(=O)N(C)C(=O)[C@@H]21	none
Cc1ccsc1C(=O)N1CCC1(C)C(=O)NS(=O)(=O)c1cccc(F)c1 (stereo not drawn)	none
COc1ccc(CC(=O)NC2CC(C)(C)NC(C)(C)C2)cc1OC	BoNT-F LC inh inconclusive
COc1ccc(S(=O)(=O)N(C)c2ccc(OC(=O)C(C)Oc3ccc(F)cc3)cc2)cc1 (stereo not drawn)	none
O=C1C2C3c4ccccc4C(c4ccccc43)C2C(=O)N1/N=C/c1cccc(O)c1 (stereo not drawn)	Bead autofluor 17348
CCCn1nnnc1NCc1ccc(N2CCCC2)cc1	Bead autofluor 17311
Cc1ccc2[nH]c3c(=O)n(CCCN4CCN(C)CC4)cnc3c2c1	Bead autofluor 23434
CC1CC(C)(C)NC(=S)N1CCC(=O)N1CCc2ccccc2C1 (stereo not drawn)	none
Cc1ccc(-c2noc(C3CCCN(S(=O)(=O)c4ccc5ccccc5c4)C3)n2)o1 (stereo not drawn)	none
COC(=O)c1cnn(-c2ccc(F)cc2F)c1/C=N/NC(=S)NC(C)(C)C	Anthrax LF prot 52.0, BoNT-F LC inh inconclusive
CCOc1ccc(N(CCC#N)S(=O)(=O)c2ccc(OC)cc2)cc1	Bead autofluor 20566
O=C(c1ccccc1)N1CCN(C2c3cccc4cccc(c34)C2NS(=O)(=O)c2ccccc2)CC1 (stereo not drawn)	Bead autofluor 23933
c1ccc(Nc2ccccc2Nc2ccccn2)nc1	Bead autofluor 20926
Cc1nn(Cc2cccc(C(=O)Nc3ccn(Cc4ccccc4F)n3)c2)c(C)c1[N+](=O)[O-]	none
COc1ccccc1C(=O)NCCN=C1NS(=O)(=O)c2ccccc21	none
COc1ccccc1N1CC(C(=O)OCC(=O)c2c(N)n(C)c(=O)n(C)c2=O)CC1=O (stereo not drawn)	none
COc1ccccc1C(=O)NCCn1cc(SCC(=O)Nc2cc(C)on2)c2ccccc21	Bead autofluor 16999, BoNT-A LC inh2 inconclusive
COc1cc(NC(=O)c2ccco2)c(OC)cc1NC(=O)CSc1nnc(-c2cccs2)n1C	Bead autofluor 22652
Cc1ccc2[nH]c(=O)c(C(c3nnnn3C(C)(C)C)N3CCN(C(=O)c4ccco4)CC3)cc2c1 (stereo not drawn)	none
Cc1cc(C)n2nc(SCC(=O)N3CCCC3)nc2n1	none
CCN(C(C)=O)c1nc(CSc2nnc(NC(C)C)s2)cs1	Bead autofluor 19610, BoNT-A LC inh2 inconclusive
Cc1cc(=O)nc2c3ccccc3n(CC(=O)NC(C)c3ccc4c(c3)OCCO4)n12 (stereo not drawn)	none
CC1=C(C(N)=O)C(c2ccc(Cl)cc2Cl)n2ncnc2N1 (stereo not drawn)	Bead autofluor 21777
O=C(Cn1ccc2cc(S(=O)(=O)N3CCCC3)ccc21)NCCc1ccccc1	none
O=C(NC1CCCCC1)n1c(=O)oc2ccccc21	Bead autofluor 23174
COc1cc2c(cc1NC(=O)C(C)N1CCN(S(=O)(=O)c3ccc(C)c(C)c3)CC1)oc1ccccc12 (stereo not drawn)	Bead autofluor 16646
CC1CCCN(CC(=O)Nc2ccc(S(=O)(=O)N3CCCCCC3)cc2)C1 (stereo not drawn)	Bead autofluor 16175
CNC(=O)c1c[nH]c2ccc(S(=O)(=O)Nc3cccc(SC)c3)cc2c1=O	none
COc1ccc(-c2noc(C3CCCN(C(=O)c4ccccc4OC)C3)n2)cc1OC (stereo not drawn)	Bead autofluor 16635, BoNT-A LC inh2 inconclusive
CCOC(=O)NC(Nc1nc2ccccc2s1)(C(=O)OCC)C(F)(F)F (stereo not drawn)	Bead autofluor 25071
c1ccc(N(c2ccccc2)c2nc(-n3ccnc3)nc(-n3ccnc3)n2)cc1	none
Cc1c(CNC(=O)c2c([N+](=O)[O-])cnn2C)cnn1C	none
CCOc1ccc2oc(-c3ccccc3)c(C(=O)O)c2c1	none
CN(C)/C=N/c1ncc(C(=O)c2ccc(Cl)cc2)s1	Bead autofluor 22056
Cc1ccc(S(=O)(=O)CC2CSc3nc(N)cc(=O)n32)cc1 (stereo not drawn)	Bead autofluor 21227, BoNT-A LC inh2 inconclusive
CCCCSc1nc(N)c(C#N)c(-c2cccs2)c1C#N	Bead autofluor 19876
Cc1nnc(SCC(=O)c2ccc(S(=O)(=O)N3CCOCC3)cc2)n1-c1ccccc1	Bead autofluor 24041, BoNT-A LC inh2 inconclusive
Cc1ccccc1NC(=O)/C(C#N)=C\c1cccnc1	Bead autofluor 17365, BoNT-A LC inh2 inconclusive
CSc1ccccc1C(=O)Nc1cccc([N+](=O)[O-])c1	none
Cc1ccnc(-n2c(C)cc(C=C3C(=O)N(C)C(=S)N(C)C3=O)c2C)c1	BoNT-A LC inh2 31.6
O=C(COC(=O)c1cccc(S(=O)(=O)N2CCCCC2)c1)NCc1cccc(Cl)c1	none
Cc1c(C(=O)NCCSCc2cccc(C(F)(F)F)c2)cnn1-c1ccc(F)cc1	BoNT-A LC inh2 inconclusive, BoNT-F LC inh inconclusive
Cc1nn(CC(=O)NC2CCS(=O)(=O)C2)c(C)c1[N+](=O)[O-] (stereo not drawn)	none
Cc1ccccc1N1CCN(C(=O)NCc2cccc(Cl)c2)CC1	none
CCC(C)c1ccc(OCc2ccc(C(=O)O)o2)cc1 (stereo not drawn)	none
C[C@@H]1CN([C@H](C)CO)C(=O)CCCn2nncc2CO[C@@H]1CN(C)S(=O)(=O)c1ccc(F)cc1	none
Oc1c(C=C2N=c3ccccc3=N2)sc(=S)n1-c1ccc(F)cc1	Anthrax LF prot 34, BoNT-A LC inh2 54
O=C(Nc1ccc(Oc2ccccc2)cc1)C1CCCN(c2ncccn2)C1 (stereo not drawn)	Bead autofluor 21093
Cc1cccnc1Sc1c([N+](=O)[O-])ncn1C	none
O=C(NC1CC1)C1CCN(Cc2cnn(-c3ccccc3)c2-n2cccc2)CC1	Bead autofluor 23345
Cc1ccc(NC(=O)CCC(=O)OCc2ccc(Br)cc2)cc1	none
Cc1nn(-c2ccccc2)c(C)c1/C=N/NC(=O)c1cc(-c2cccs2)[nH]n1	none
